Assay outcomes deposited in PubChem by The Scripps Research Institute Molecular Screening Center.
PLC-gamma1 inh: PLC-gamma1 enzyme inhibitors, primary screen, biochemical, fluorescence, purified enzyme | 1-phosphatidylinositol 4,5-bisphosphate phosphodiesterase gamma-1 (Homo sapiens), P19174 | fluorogenic substrate | inhibition, % at 12.2 µM | 370,000 compounds, 0.84% hits | AID 720700, 2013; in the data active = inhibition above about 9.5%
KLK7 zymogen act: proKLK7 zymogen activators, primary screen, biochemical, fluorescence intensity; Kallikrein-7 (Homo sapiens), P49862; purified proKLK7, EDANS-DABCYL substrate fluorescence; 100% is mature enzyme control, 0% vehicle; activation, % at 7 µM; 370,000 compounds, 0.9% hits; AID 652039, 2013;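 active = activation above the mean of all tested compounds plus 3 SD, computed per campaign excluding outliers beyond control limits, cut at about 13% in these data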
PLC-beta3 inh: human PLC-beta3 inhibitors, primary screen, biochemical, fluorescence; 370,000 compounds, 0.18% hits; Purified PLC-beta3, fluorogenic substrate; inhibition, % at 12.2 µM; 1-phosphatidylinositol 4,5-bisphosphate phosphodiesterase beta-3 (Homo sapiens), Q01970; in the data active = inhibition above about 11%;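 note: 0% = median of compound wells on plate and 100% = full blocker control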
ADAM17 inh: ADAM17 inhibitors, primary screen, biochemical, QFRET. recombinant ADAM17, EDANS/DABCYL FRET peptide cleavage. inhibition, % at 6.95 µM. AID 720648, 2013. 370,000 compounds, 0.83% hits;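 active = inhibition above the mean of compounds lying between control limits plus 3 SD, set per campaign, cut at about 8.5% in these data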;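 note: 0% = DMSO-only wells as the low control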
Target sequence (P78536 215-824 limits assumed): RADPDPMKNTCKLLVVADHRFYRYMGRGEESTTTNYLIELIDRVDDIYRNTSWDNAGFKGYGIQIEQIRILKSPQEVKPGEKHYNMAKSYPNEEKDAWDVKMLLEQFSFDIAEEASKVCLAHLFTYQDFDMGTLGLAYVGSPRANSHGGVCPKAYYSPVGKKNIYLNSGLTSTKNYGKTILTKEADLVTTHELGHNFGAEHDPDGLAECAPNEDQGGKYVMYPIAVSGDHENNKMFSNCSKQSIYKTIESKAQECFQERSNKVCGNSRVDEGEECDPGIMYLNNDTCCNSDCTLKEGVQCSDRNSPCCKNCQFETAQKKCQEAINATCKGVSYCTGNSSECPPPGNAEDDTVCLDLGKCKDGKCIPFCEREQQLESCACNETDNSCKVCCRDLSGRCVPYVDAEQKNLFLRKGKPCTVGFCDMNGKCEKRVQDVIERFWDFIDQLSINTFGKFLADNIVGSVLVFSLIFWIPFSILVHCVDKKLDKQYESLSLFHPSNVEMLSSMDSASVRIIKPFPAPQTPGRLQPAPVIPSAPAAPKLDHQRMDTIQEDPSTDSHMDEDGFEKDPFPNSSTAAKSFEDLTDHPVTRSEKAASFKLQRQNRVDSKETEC
ADAM10 inh: human ADAM10 inhibitors, primary screen, biochemical, QFRET, HTS. recombinant ADAM10, EDANS/DABCYL FRET peptide cleavage, 3 h. inhibition, % at 7 µM. AID 720582, 2013. Disintegrin and metalloproteinase domain-containing protein 10 (Homo sapiens), O14672. 370,000 compounds, 0.62% hits;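 active = inhibition above a per-campaign cutoff equal to the mean of compounds falling between control-based bounds plus 3 SD, cut at about 20% in these data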;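 note: 0% = DMSO wells while the 100% control is not disclosed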
* marks the source's active call; other numbers are inactive results. Most compounds without a hit are left out; they make up all but 2.9% or so of the library.

Screening CCN1CCN(CC(=O)Nc2cc(S(=O)(=O)N(CC)c3ccccc3)ccc2Cl)CC1 returned PLC-gamma1 inh 9.5*, KLK7 zymogen act 1, PLC-beta3 inh 3, ADAM17 inh 0 and ADAM10 inh -5.
`Cc1ccccc1NC(=O)Cc1nc(COC(=O)COc2cccc(C)c2C)cs1` gave PLC-gamma1 inh 12*, KLK7 zymogen act 0, PLC-beta3 inh -11, ADAM17 inh 1 and ADAM10 inh 13.
Screening CCOC(=O)C1C(=O)C=C(C)C(C(=O)OCC)C1c1ccc(OC)cc1 (stereo not given) returned PLC-gamma1 inh 4, KLK7 zymogen act 0, PLC-beta3 inh 6, ADAM17 inh -3 and ADAM10 inh 7.
`CN1CCN(C(c2ccc(Br)cc2)c2cc(Cl)c3cccnc3c2O)CC1` (stereo not given) gave PLC-gamma1 inh -17, KLK7 zymogen act 0, PLC-beta3 inh -28, ADAM17 inh 20* and ADAM10 inh 24*.
Screening CN(C)CCCNc1nc2cc(-c3ccc(C(=O)N4CCN(C)CC4)cc3)sc2c(=O)n1C returned PLC-gamma1 inh -63, KLK7 zymogen act 6, PLC-beta3 inh -88, ADAM17 inh -28 and ADAM10 inh -127.
Screening CCN(CC)Cc1cc(Nc2c3ccccc3nc3c4ccccc4n(C)c23)cc(CN(CC)CC)c1O returned PLC-gamma1 inh -352, KLK7 zymogen act 23*, PLC-beta3 inh -464, ADAM17 inh -93 and ADAM10 inh -325.
Screening N#Cc1cc2c(=O)n3ccccc3nc2n(Cc2cccnc2)c1=O returned PLC-gamma1 inh -177, KLK7 zymogen act 12, PLC-beta3 inh -236, ADAM17 inh -343 and ADAM10 inh inactive.
COc1ccc(CNC(=O)COC(=O)c2cc(C)oc2C)cc1 was read as PLC-gamma1 inh 1, KLK7 zymogen act 0, PLC-beta3 inh -4, ADAM17 inh -5 and ADAM10 inh -7.
Screening Fc1ccc(-c2ccnc3nc(N4CCOCC4)nn23)cc1 returned PLC-gamma1 inh -405, KLK7 zymogen act 22*, PLC-beta3 inh inactive, ADAM17 inh -104 and ADAM10 inh -400.
`CCCCCCCSc1ncnc2[nH]ncc12` gave PLC-gamma1 inh -1, KLK7 zymogen act 0, PLC-beta3 inh 6, ADAM17 inh 12* and ADAM10 inh 19.
For CC1(C(=O)Nc2ccc3c(c2)OCO3)CCN1C(=O)c1ccccc1 (stereo not given) the results were PLC-gamma1 inh 2, KLK7 zymogen act 0, PLC-beta3 inh 0, ADAM17 inh -2 and ADAM10 inh -11.
`Cc1cnn(C(=S)NCc2ccc(Cl)cc2)c1` gave PLC-gamma1 inh 13*, KLK7 zymogen act 0, PLC-beta3 inh 9, ADAM17 inh 6 and ADAM10 inh 1.
`Cc1ccc(NC(=O)CN(C)C(=O)CSc2nccn2C)cc1` gave PLC-gamma1 inh 14*, KLK7 zymogen act 0, PLC-beta3 inh 7, ADAM17 inh 3 and ADAM10 inh 5.
Screening CC(C)[C@@H]1NC(=O)[C@H]2C[C@@]3(c4ccccc4)c4ccccc4N[C@H]3N2C1=O returned PLC-gamma1 inh -1, KLK7 zymogen act -1, PLC-beta3 inh -5, ADAM17 inh -2 and ADAM10 inh -11.
`COc1ccc(CCNC(=O)Nc2ccc3c(c2)c(=O)n(C)n3Cc2ccc(F)cc2)cc1OC` gave PLC-gamma1 inh -311, KLK7 zymogen act 12, PLC-beta3 inh -425, ADAM17 inh -386 and ADAM10 inh inactive.
Screening O=C(Nc1ccncc1)Nc1cccc(C(F)(F)F)c1 returned PLC-gamma1 inh 2, KLK7 zymogen act 0, PLC-beta3 inh -3, ADAM17 inh 0 and ADAM10 inh 1.
For O=c1c2ccccc2[nH]c(=S)n1CCCN1CCN(c2ccccc2)CC1 the results were PLC-gamma1 inh 2, KLK7 zymogen act 0, PLC-beta3 inh -5, ADAM17 inh 1 and ADAM10 inh 4.
